From PubChem BioAssay
This is a sample that favours compounds with a hit; in the whole collection about 2.6% have one here.
TROY signal inh = inhibitors of TROY-driven NF-kB signaling, primary screen, Q293 LMP1-TROYcd cells, NF-kB luciferase, uHTS. actives 0.98% (n = 360,000). AID 1347056, 2019. inhibition, % at 10 µM. Q293 LMP1-TROYcd NF-kB luciferase reporter, 4 h;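 active means compounds whose plate-normalised and pattern-corrected inhibition of the luciferase reporter signal at the single screening dose is 50% or more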
KKLEB cytotox = cytotoxicity in KKLEB CF airway cells, primary screen, cytotoxicity control for CF NF-kB inhibitor project, cell-based, uHTS, fluorescence assay plates; KKLEB CF airway cells viability, ATPlite luminescence, overnight; active compounds read low; cells stimulated with P. aeruginosa culture filtrate; activity change (cytotoxicity), % at 5 µM; actives 0.36% (n = 360,000);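 active means corrected activity change at or below -50% at 5 µM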
CF NFkB inh = inhibitors of PAF-induced NF-kB signaling, primary screen, cell-based, GFP fluorescence, uHTS | KKLEB NF-kB-GFP reporter, GFP fluorescence overnight | inhibition, % at 5 µM | actives 0.86% (n = 360,000) | AID 588850, 2011;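 active means at least 50% inhibition at 5 µM, scaled per plate between neutral and stimulator controls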;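 further: PAF is a Pseudomonas aeruginosa culture filtrate used as stimulus; plate controls were PAF-stimulated DMSO wells for no effect and unstimulated DMSO wells for full effect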
LGR2 inh = inhibitors of bursicon-induced LGR2 CRE-luciferase signal, primary screen, cell-based, HEK293, CRE-luciferase reporter, bursicon stimulation; actives 0.35% (n = 380,000); Drosophila bursicon receptor LGR2 (rickets); AID 720647, 2013; bursicon-stimulated, 4 h; inhibition, % at 9.99 µM;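 active means drop in luminescence signal, shown as inhibition above about 50% in the replicate tests, limit read from the data, passing the limit was not always enough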;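 further: agonist challenge used bursicon conditioned medium at about half maximal strength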
TWEAK Fn14 block = inhibitors of TWEAK-Fn14 signaling, primary screen, luciferase reporter cells, uHTS | TWEAK-stimulated Fn14 reporter cells, luciferase luminescence, 8 h | inhibition, % at 10 µM | actives 2% (n = 360,000) | AID 1159606, 2016; in the data active means inhibition above about 50%
EWS-Fli inh = EWS/Fli-driven NR0B1 reporter inhibitors, primary screen, A673 cells, NR0B1 luciferase, luminescence, MLPCN library | viability-normalised | inhibition, % at 12.6 µM | actives 0.67% (n = 350,000);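 active means mean inhibition of at least 50% after viability correction, with every replicate also passing that limit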;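 further: firefly luciferase signal divided by Alamar Blue viability fluorescence both relative to DMSO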
The depositor's hits bear a star; nt = no result given.

SMILES | TROY signal inh | KKLEB cytotox | CF NFkB inh | LGR2 inh | TWEAK Fn14 block | EWS-Fli inh
Cc1ccc(OC(=O)N(C)C[C@H]2OCc3ccccc3-c3c(n(C)c4ccccc34)C(=O)N([C@@H](C)CO)C[C@H]2C)cc1 | nt | nt | nt | 7 | nt | 3
COc1ccc(-c2ccc([C@@H]3[C@@H](CO)N4CCCCN(C(=O)Cc5ccncc5)C[C@@H]34)cc2)cc1 | nt | nt | nt | 16 | nt | -6
O=C(Cc1cccnc1)N1CCCCN2[C@H](CO)[C@H](c3ccc(C#CC4(O)CCCC4)cc3)[C@H]2C1 | nt | nt | nt | 4 | nt | -4
CCCCN=C[C@]12CCC(O)CC1(O)CCC1[C@@H]2CC[C@]2(C)[C@H](C3C=CC(=O)O3)CCC12O (stereo partly drawn) | 35 | -72* | 99* | 85* | 76* | 73*
O=C(Cc1ccccc1)N1CCCCN2[C@@H](CO)[C@H](c3ccc(C#Cc4ccccc4)cc3)[C@@H]2C1 | nt | nt | nt | 12 | nt | nt
COC1CCC(OC2CC(C3(C)CCC4(CC(O)C(C)C(C(C)/C=C(\C)C(=O)C(C)CC(C)C(=O)O)O4)O3)OC3(OC(C4OC(O)(CO)C(C)CC4C)CC3C)C2C)OC1C (stereo not drawn) | 55* | -75* | 82* | nt | 50* | 65*
CCCNC(=O)[C@H]1[C@H](CO)[C@H]2Cn3c(cccc3=O)[C@H]2N1CC | nt | nt | nt | 6 | nt | 7
C[C@H]1O[C@@H](OC2CC[C@]3(C=O)[C@H]4CC[C@]5(C)[C@@H](C6=CC(=O)OC6)CC[C@]5(O)[C@@H]4CC[C@]3(O)C2)CC2OC(C)(C)OC21 (stereo partly drawn) | 42 | -71* | 93* | 81* | 81* | 71*
O=[N+]([O-])c1ccc(N2CCOCC2)c2c1no[n+]2[O-] | 38 | -92* | 84* | nt | 103* | 24
O=C1CNC[C@@H]2[C@H](c3ccc(Br)cc3)[C@H](CO)N12 | nt | nt | nt | -10 | nt | -16
NCCc1ccc(OCc2ccccc2)c(OCc2ccccc2)c1 | -33 | -8 | 23 | 88* | -1 | 41
CC1OC(OC2C(O)CC(OC3C(O)CC(OC4CCC5(C)C(CCC6C5CCC5(C)C(C7=CC(=O)OC7)C(O)CC65O)C4)OC3C)OC2C)CC(O)C1O (stereo not drawn) | 48 | -54* | 70* | 87* | 81* | 46
COC(=O)[C@H]1[C@H](CO)[C@H]2Cn3c(ccc(-c4cccc(F)c4)c3=O)[C@@H]1N2C(=O)CC1CC1 | nt | nt | nt | -6 | nt | -10
O=C(Cc1ccccn1)N1CCCCN2[C@@H](CO)[C@@H](c3ccc(-c4ccccc4F)cc3)[C@@H]2C1 | nt | nt | nt | 16 | nt | 12
COC(=O)[C@H]1[C@H](CO)[C@H]2Cn3c(ccc(-c4cccnc4)c3=O)[C@@H]1N2S(=O)(=O)c1ccccc1F | nt | nt | nt | -2 | nt | -4
COc1ccc(OC(=O)N(C)C[C@@H]2OCc3ccccc3-c3c(n(C)c4ccccc34)C(=O)N([C@@H](C)CO)C[C@@H]2C)cc1 | nt | nt | nt | -8 | nt | -1
COc1ccccc1-n1c(O)c(C=NCCCn2ccnc2)c(=O)[nH]c1=O | 4 | -4 | 10 | nt | 6 | nt
CC12CC[C@H]3[C@@H](CCC4(O)C[C@H](O)CCC34/C=N/NC(=O)c3ccccc3Cl)C1(O)CCC2C1=CC(=O)OC1 (stereo partly drawn) | 1 | -2 | -3 | 21 | -29 | 6
CC1=CC(=C2C(=O)NC(=S)NC2=O)C=C(C(F)(F)F)N1Cc1ccccc1 | 21 | -15 | 34 | -3 | -5 | 54*
CC12CCC3C(CCC4(O)CC(O)CCC34C=O)C1(O)CCC2C1=CC(=O)OC1 (stereo not drawn) | 46 | -46 | 77* | 84* | 71* | 52*
CC(=O)O[C@@H]1/C=C/[C@](C)(O)C[C@@H](C)C/C=C/[C@H]2[C@H](O)[C@@](C)(O)[C@@H](C)[C@H]3[C@H](Cc4ccccc4)NC(=O)[C@@]312 | -4 | 6 | -7 | nt | -3 | nt
CC(C)(C)n1cc(C(=O)c2ccc3ccccc3c2O)cn1 | 83* | -20 | 8 | 67* | 88* | -2
